# Experimental data as given in PubChem BioAssay (EPA / NIEHS).
# Records with an inconclusive call do not appear. The source made the active and inactive calls. Rule for the calls: active = hit-call score of the fitted dose curve at least 0.9, where 1 is the maximum; inconclusive = response in the unintended direction; inactive = score below 0.9.
# Biological target: human Neurokinin, NK2 Receptor, TACR2 (gene 6865) (UniProt P21452)
# Experiment: NVS_GPCR_hNK2: NovaScreen (NVS) G Protein-Coupled Receptor Assay for human Neurokinin, NK2 Receptor (AID 2283278);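 note: actives reduce bound radioligand signal relative to DMSO baseline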
# Description: NVS_GPCR_hNK2 is a biochemical, single-readout assay that uses extracted gene-proteins from CHO in a cell-free assay. Measurements were taken 4 hours after chemical dosing in a 96-well plate.NVS_GPCR_hNK2 is one of one assay component(s) measured or calculated from the NVS_GPCR_hNK2 assay. It is designed to make measurements of radioligand binding, a form of binding reporter, as detected with scintillation counting signals by Filter-based radiodetection technology.Data from the assay component NVS_GPCR_hNK2 was analyzed into 1 assay endpoint. This assay endpoint, NVS_GPCR_hNK2, was analyzed in the positive analysis fitting direction relative to DMSO as the negative control and baseline of activity. Using a type of binding reporter, loss-of-signal activity can be used to understand changes in the binding as they relate to the gene TACR2. Furthermore, this assay endpoint can be referred to as a primary readout, because the performed assay has only produced 1 assay endpoint. To generalize the intended target to other relatable targets, this assay endpoint is annotated to the gpcr intended target family, where the subfamily is rhodopsin-like receptor.
# Binding assays used specific radioligands (tritiated, iodinated) with non-radioactive competitive displacement ligands in agonist or antagonist protocols (as indicated) and various reference compounds and inhibitors to titrate specific binding to receptors and transporters. Most enzyme assays (CYPs, kinases, phosphatases, proteases, HDACs) used recombinant protein and specific substrates (fluorescence mostly, some colorimetric and radioactive) and inhibitors, followed by a biochemical separation of substrate and product. All assays for the biochemical HTS were initially run in duplicate at a single concentration (10 uM for CYP450 assays and 25 uM for all others). […] Each assay was run with positive and negative controls, and concurrent controls on every plate. The follow-up (secondary) screen tested active chemical-pairs in concentration series, as well as a few additional assays not tested in the primary screen, some selected negative inactives, and several cases re-run in the concentration series for confirmatory purposes.
# Sequence of human Neurokinin, NK2 Receptor, TACR2 (gene 6865) (P21452 whole entry, looked up): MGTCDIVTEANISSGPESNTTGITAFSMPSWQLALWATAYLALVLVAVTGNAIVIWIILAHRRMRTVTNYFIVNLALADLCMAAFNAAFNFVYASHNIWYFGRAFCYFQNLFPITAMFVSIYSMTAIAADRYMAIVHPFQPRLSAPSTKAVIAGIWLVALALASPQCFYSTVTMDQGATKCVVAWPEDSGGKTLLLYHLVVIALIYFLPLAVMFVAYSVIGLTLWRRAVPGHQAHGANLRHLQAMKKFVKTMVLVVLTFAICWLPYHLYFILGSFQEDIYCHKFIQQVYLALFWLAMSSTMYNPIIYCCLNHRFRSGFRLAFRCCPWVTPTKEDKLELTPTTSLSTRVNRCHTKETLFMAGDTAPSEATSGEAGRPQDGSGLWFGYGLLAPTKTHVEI
SMILES,AC50,outcome
CCN(CC)C(=O)c1cc(S(=O)(=O)Cc2ccccc2)c(N2CCC(c3ccccc3)CC2)cc1N(CC)CCN(C)C,4.95 µM (active),
CN(C)c1ccc(C(=C2C=CC(=[N+](C)C)C=C2)c2ccc(N(C)C)cc2)cc1,3.82 µM (active),
O=c1[nH]sc2ccccc12,0.38 µM (active),
CCCCCCCCOC(=O)c1cc(O)c(O)c(O)c1,7.2 µM (active),
CCCCCCCCCCCC[N+](C)(C)C,18.6 µM (active),
CC1(C)NC(=O)N(c2ccc([N+](=O)[O-])c(C(F)(F)F)c2)C1=O,,inactive
CCCOC(=O)c1cc(O)c(O)c(O)c1,,inactive
CN(C[C@@H](CC[N+]12CCC(C3CCCCC3)(CC1)CC2)c1ccc(Cl)c(Cl)c1)C(=O)c1cc(C(F)(F)F)cc(C(F)(F)F)c1,0.0311 µM (active),
O=C1c2ccccc2C(=O)N1CCc1noc(-c2ccc(CN3CCCCCC3)s2)n1,12.3 µM (active),
CCOC(=O)O[C@H](C)OC(=O)c1ccc2c(c1)cc(C(=O)NC1CCN(C(C)C)CC1)n2Cc1cc(-c2ccc(Cl)s2)on1,3.38 µM (active),
Cc1cc(F)ccc1-c1cc(N2CC[C@@H](O)[C@H]2CO)ncc1N(C)C(=O)C(C)(C)c1cc(C(F)(F)F)cc(C(F)(F)F)c1,0.181 µM (active),
O=CCCCC=O,,inactive
Cc1oc2c(NC(=O)c3c(Cl)cccc3Cl)cccc2c1C(C)(C)O,,inactive
NCc1cccc(C2CCN(C(=O)c3ccc(C#Cc4ccccc4F)o3)CC2)c1,2.9 µM (active),
CN(C)C(=O)C1(N2CCCCC2)CCN(CC[C@@]2(c3ccc(Cl)c(Cl)c3)CN(C(=O)c3ccccc3)CCO2)CC1,,inactive
COc1cc(C(=O)NC2CCN(C)CC2)ccc1Nc1ncc2c(n1)N(C1CCCC1)CC(F)(F)C(=O)N2C,,inactive
